The results in this text go back to PubChem BioAssay (EPA / NIEHS).

Records with an inconclusive call do not appear. Active and inactive are the calls of the source. How the source made its calls: active means hit-call score of the fitted dose curve at least 0.9, where 1 is the maximum; inconclusive means response in the unintended direction; inactive means score below 0.9.

Chain of human Beta-secretase (BACE), BACE1 (gene 23621) (P56817 whole entry, looked up): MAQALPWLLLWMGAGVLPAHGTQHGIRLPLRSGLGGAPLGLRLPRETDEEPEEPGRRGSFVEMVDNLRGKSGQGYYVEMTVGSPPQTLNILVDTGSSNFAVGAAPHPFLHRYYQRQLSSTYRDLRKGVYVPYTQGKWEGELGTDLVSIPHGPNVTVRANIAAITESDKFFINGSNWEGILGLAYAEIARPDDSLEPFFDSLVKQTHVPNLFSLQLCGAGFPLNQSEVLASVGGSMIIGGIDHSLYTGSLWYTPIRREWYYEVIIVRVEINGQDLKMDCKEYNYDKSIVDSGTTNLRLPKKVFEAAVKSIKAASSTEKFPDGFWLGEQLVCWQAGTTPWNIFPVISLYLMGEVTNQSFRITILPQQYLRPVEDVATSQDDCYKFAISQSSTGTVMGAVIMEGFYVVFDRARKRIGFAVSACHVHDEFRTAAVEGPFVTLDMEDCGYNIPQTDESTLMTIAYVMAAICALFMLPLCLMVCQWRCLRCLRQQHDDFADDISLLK
Chain of human Dual Specificity Protein Phosphatase 3 (DUSP3), DUSP3 (gene 1845) (P51452 whole entry, looked up): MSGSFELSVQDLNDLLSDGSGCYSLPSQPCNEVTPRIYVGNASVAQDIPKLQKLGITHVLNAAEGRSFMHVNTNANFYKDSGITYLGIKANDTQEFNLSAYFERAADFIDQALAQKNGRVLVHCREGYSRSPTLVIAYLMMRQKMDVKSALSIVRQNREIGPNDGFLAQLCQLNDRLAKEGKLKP
Chain of Cytochrome P450 3A4 (Homo sapiens) (P08684 whole entry, looked up): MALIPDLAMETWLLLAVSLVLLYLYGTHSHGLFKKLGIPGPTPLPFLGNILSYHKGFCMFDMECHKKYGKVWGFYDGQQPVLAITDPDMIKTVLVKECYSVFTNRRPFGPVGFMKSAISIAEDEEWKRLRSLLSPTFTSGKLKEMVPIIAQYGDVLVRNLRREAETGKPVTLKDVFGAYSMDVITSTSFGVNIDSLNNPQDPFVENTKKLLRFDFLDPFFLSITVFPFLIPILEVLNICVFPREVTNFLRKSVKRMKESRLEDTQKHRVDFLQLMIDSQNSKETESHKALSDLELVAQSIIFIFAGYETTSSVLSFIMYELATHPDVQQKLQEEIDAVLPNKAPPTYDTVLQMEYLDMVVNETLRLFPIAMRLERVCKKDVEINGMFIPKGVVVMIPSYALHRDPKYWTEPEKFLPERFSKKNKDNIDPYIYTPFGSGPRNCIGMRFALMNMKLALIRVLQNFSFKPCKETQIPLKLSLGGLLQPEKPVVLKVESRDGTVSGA
Chain of human Matrix Metalloproteinase-9 (MMP9), MMP9 (gene 4318) (P14780 whole entry, looked up): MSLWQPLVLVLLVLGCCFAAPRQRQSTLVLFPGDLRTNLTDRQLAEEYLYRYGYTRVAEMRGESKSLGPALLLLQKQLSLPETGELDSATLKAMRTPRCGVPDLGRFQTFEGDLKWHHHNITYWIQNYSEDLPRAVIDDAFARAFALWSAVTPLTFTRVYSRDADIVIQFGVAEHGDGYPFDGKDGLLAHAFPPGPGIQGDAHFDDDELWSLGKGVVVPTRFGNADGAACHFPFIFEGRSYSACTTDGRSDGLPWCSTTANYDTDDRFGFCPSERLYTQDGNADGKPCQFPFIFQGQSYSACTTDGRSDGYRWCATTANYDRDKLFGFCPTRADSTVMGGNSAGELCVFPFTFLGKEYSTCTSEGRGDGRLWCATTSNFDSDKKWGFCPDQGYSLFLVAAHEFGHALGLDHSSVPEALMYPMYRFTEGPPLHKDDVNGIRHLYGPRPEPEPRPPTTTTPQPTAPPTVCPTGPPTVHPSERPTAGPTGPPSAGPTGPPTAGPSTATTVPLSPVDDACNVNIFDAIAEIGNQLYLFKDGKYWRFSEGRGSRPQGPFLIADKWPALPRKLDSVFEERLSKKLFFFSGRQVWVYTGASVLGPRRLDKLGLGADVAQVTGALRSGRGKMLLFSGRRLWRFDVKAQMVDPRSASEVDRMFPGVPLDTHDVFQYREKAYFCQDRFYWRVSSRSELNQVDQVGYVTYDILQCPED
Chain of human Caspase 5 (CASP5), CASP5 (gene 838) (P51878 whole entry, looked up): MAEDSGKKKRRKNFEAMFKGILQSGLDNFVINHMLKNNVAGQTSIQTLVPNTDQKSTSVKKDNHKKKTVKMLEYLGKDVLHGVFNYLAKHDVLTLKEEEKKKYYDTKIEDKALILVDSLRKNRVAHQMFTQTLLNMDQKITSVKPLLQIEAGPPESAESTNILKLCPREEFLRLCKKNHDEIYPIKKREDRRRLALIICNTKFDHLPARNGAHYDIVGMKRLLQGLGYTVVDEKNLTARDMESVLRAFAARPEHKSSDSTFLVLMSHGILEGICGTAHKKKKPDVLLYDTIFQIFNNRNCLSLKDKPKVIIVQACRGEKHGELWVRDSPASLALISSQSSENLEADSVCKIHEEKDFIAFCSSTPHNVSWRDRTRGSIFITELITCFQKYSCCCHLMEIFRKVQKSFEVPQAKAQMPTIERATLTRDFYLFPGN

One experiment concerns the target Cytochrome P450 3A4 (Homo sapiens) (UniProt P08684). As to the kind of experiment: NVS_ADME_hCYP3A4: NovaScreen (NVS) CYP450-related Enzyme Activity (ADME) Assay for human CYP3A4 (AID 2283110). In a few lines:
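Cell-free recombinant enzyme expressed in insect cells; fluorescent substrate turnover read after 0.33 h, acetonitrile as negative control. Primary screen in duplicate at 10 uM, actives then tested in concentration series.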
Consider `O=C1OC2(c3cc(Br)c(O)c(Br)c3Oc3c2cc(Br)c(O)c3Br)c2c(Cl)c(Cl)c(Cl)c(Cl)c21`, for which the compound was called inactive.
As for `CC1(C)[C@H]2CC[C@]1(C)[C@H](O)C2`, the outcome was inactive.
By AC50 is commonly meant the concentration at which the activity in the assay is half-maximal. Consider `CC(=O)O[C@]1(C(C)=O)CC[C@H]2[C@@H]3C[C@H](C)C4=CC(=O)CC[C@]4(C)[C@H]3CC[C@@]21C`, for which the AC50 was 9.97 nM (active).

The target in another experiment is Cytochrome P450 2C19 (Homo sapiens) (UniProt P33261). The experiment is described as follows: NVS_ADME_hCYP2C19: NovaScreen (NVS) CYP450-related Enzyme Activity (ADME) Assay for human CYP2C19 (AID 2283113).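 On AC50: potency for inhibition seen as loss of fluorescent signal.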 The method, then: NVS_ADME_hCYP2C19 is a biochemical, single-readout assay that uses extracted gene-proteins from insect cells in a cell-free assay. Measurements were taken 1 hour after chemical dosing in a 96-well plate.NVS_ADME_hCYP2C19 is one of one assay component(s) measured or calculated from the NVS_ADME_hCYP2C19 assay. It is designed to make measurements of enzyme activity, a form of enzyme reporter, as detected with fluorescence intensity signals by Fluorescence technology.Data from the assay component NVS_ADME_hCYP2C19 was analyzed into 1 assay endpoint. This assay endpoint, NVS_ADME_hCYP2C19, was analyzed in the positive analysis fitting direction relative to Acetonitrile as the negative control and baseline of activity. Using a type of enzyme reporter, loss-of-signal activity can be used to understand changes in the enzymatic activity as they relate to the gene CYP2C19. Furthermore, this assay endpoint can be referred to as a primary readout, because this assay has produced multiple assay endpoints where this one serves a enzymatic activity function. To generalize the intended target to other relatable targets, this assay endpoint is annotated to the cyp intended target family, where the subfamily is xenobiotic metabolism.
Binding assays used specific radioligands (tritiated, iodinated) with non-radioactive competitive displacement ligands in agonist or antagonist protocols (as indicated) and various reference compounds and inhibitors to titrate specific binding to receptors and transporters. Most enzyme assays (CYPs, kinases, phosphatases, proteases, HDACs) used recombinant protein and specific substrates (fluorescence mostly, some colorimetric and radioactive) and inhibitors, followed by a biochemical separation of substrate and product. All assays for the biochemical HTS were initially run in duplicate at a single concentration (10 uM for CYP450 assays and 25 uM for all others). […] Each assay was run with positive and negative controls, and concurrent controls on every plate. The follow-up (secondary) screen tested active chemical-pairs in concentration series, as well as a few additional assays not tested in the primary screen, some selected negative inactives, and several cases re-run in the concentration series for confirmatory purposes.
Regarding `O=C1OC2(c3cc(Br)c(O)c(Br)c3Oc3c2cc(Br)c(O)c3Br)c2c(Cl)c(Cl)c(Cl)c(Cl)c21`, the concentration at half-maximal activity (AC50) is 196 nM (active).
Take `Nc1ccc(F)c([N+](=O)[O-])c1`: the AC50 is 66.2 nM (active).
As to `CC(=O)O[C@]1(C(C)=O)CC[C@H]2[C@@H]3C[C@H](C)C4=CC(=O)CC[C@]4(C)[C@H]3CC[C@@]21C`, the concentration at half-maximal activity (AC50) was 2500 nM (active).
Consider `c1ccc2sc(SN(C3CCCCC3)C3CCCCC3)nc2c1`, for which the call was inactive.
Turning to `CCn1c2ccccc2c2cc(N)ccc21`, the AC50 was 2030 nM (active).
Take `O=P(c1ccccc1)(c1ccccc1)c1ccccc1`: the half-maximal activity concentration (AC50) is 12.1 nM (active).

For another experiment, the target named is human Caspase 5 (CASP5), CASP5 (gene 838) (UniProt P51878). As to the kind of experiment: NVS_ENZ_hCASP5: NovaScreen (NVS) Enzymatic Assay for human Caspase 5 (CASP5) (AID 2283137). Summed up:
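Cell-free protease assay with bacterially expressed CASP5 and a fluorescent substrate, measured at 2 h. Values fitted relative to DMSO as baseline, from concentration-response series topping at 50 uM.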
For `O=C1OC2(c3cc(Br)c(O)c(Br)c3Oc3c2cc(Br)c(O)c3Br)c2c(Cl)c(Cl)c(Cl)c(Cl)c21`, the half-maximal activity concentration (AC50) was 552 nM (active).
Take `Nc1cc(N)cc(C(=O)O)c1`: the AC50 was 19900 nM (active).
In the case of `CCCCC/C=C/C=C/C=O`, the AC50 is 627 nM (active).

The next experiment deals with human Beta-secretase (BACE), BACE1 (gene 23621) (UniProt P56817). The experiment is described as follows: NVS_ENZ_hBACE: NovaScreen (NVS) Enzymatic Assay for human Beta-secretase (BACE) (AID 2283140).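 Further: hits are inhibitors that reduce fluorescent substrate signal versus DMSO.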 Summed up:
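Recombinant BACE1 (SF9 extract) incubated with compound and fluorescent substrate, 1 h. Plates carried positive and DMSO negative controls. Initial single dose 25 uM, duplicate; confirmation by concentration series.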
`Cc1ccc(Nc2ccc(O)c3c2C(=O)c2ccccc2C3=O)cc1`: the AC50 was 6250 nM (active).
Regarding `COC(=O)c1ccc(C)cc1`, the compound was classed as inactive.
For `CCCCC/C=C/C=C/C=O`, the half-maximal activity concentration (AC50) was 25000 nM (active).
Regarding `N#Cc1ccccc1`, the compound was called inactive.

For a further experiment, the target named is human Dual Specificity Protein Phosphatase 3 (DUSP3), DUSP3 (gene 1845) (UniProt P51452). The experiment is described as follows: NVS_ENZ_hDUSP3: NovaScreen (NVS) Enzymatic Assay for human Dual Specificity Protein Phosphatase 3 (DUSP3) (AID 2283152).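 Further: phosphatase activity of recombinant human DUSP3 on a fluorogenic substrate without cells.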 Summed up:
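Cell-free assay with recombinant human DUSP3 and fluorogenic substrate, read by fluorescence intensity. Primary screen ran duplicate at 25 uM; actives followed up in concentration series; loss of signal versus DMSO scored.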
With `O=C1OC2(c3cc(Br)c(O)c(Br)c3Oc3c2cc(Br)c(O)c3Br)c2c(Cl)c(Cl)c(Cl)c(Cl)c21`, the concentration at half-maximal activity (AC50) was 6670 nM (active).
`CCCCC/C=C/C=C/C=O`: the half-maximal activity concentration (AC50) was 9310 nM (active).
On the same count and under the same terms, with `S=C(S)NCCNC(=S)S` the figure was 161 nM (active).

The next experiment deals with human Matrix Metalloproteinase-9 (MMP9), MMP9 (gene 4318) (UniProt P14780). The experiment is described as follows: NVS_ENZ_hMMP9: NovaScreen (NVS) Enzymatic Assay for human Matrix Metalloproteinase-9 (MMP9) (AID 2283190).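 Further: cell-free recombinant MMP9 protease activity read by fluorescent substrate signal; active means inhibition seen as loss of fluorescence signal versus DMSO.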 Summed up:
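Inhibition was scored as loss of fluorescence signal against DMSO controls. The recombinant protease was exposed to chemicals for 1 hour before reading; initial testing used 25 uM in duplicate.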
`Cc1ccc(Nc2ccc(O)c3c2C(=O)c2ccccc2C3=O)cc1`: the AC50 is 2180 nM (active).
Turning to `Clc1ccc(Cl)c(Cl)c1Cl`, the AC50 was 6220 nM (active).
On to `CCCCCCCCC`, for which the AC50 was 25000 nM (active).
Same read-out and setting: the value for `CC1CCC(C(C)CS)CC1S` (stereo not drawn) was 997 nM (active).
Turning to `CC(=O)O[C@]1(C(C)=O)CC[C@H]2[C@@H]3C[C@H](C)C4=CC(=O)CC[C@]4(C)[C@H]3CC[C@@]21C`, the outcome was inactive.
For the compound `CCCCC/C=C/C=C/C=O`, the half-maximal activity concentration (AC50) is 25000 nM (active).
As for `CC(=O)OCCOC(C)=O`, the half-maximal activity concentration (AC50) was 14900 nM (active).
Consider `CCO[Si](CCCS)(OCC)OCC`, for which the half-maximal activity concentration (AC50) is 1650 nM (active).
Turning to `CNC[C@H](O)c1cccc(O)c1`, the AC50 is 10600 nM (active).
